Read-out in test [1]: Monokine induced gamma interferon (MIG), CXCL9 (gene 4283)
Nature of the test: BSK_hDFCGF_MIG: BioMAP Diversity Plus: hDFCGF Assay for Monokine induced gamma interferon (MIG) Biomarker Activity (AID 2283063). The note with it: primary human foreskin fibroblasts; actives raise or lower the signal. In short, it runs like this:
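Human primary foreskin fibroblasts in the hDFCGF system, exposed to test chemical for 24 h; MIG measured by ELISA. Bidirectional curve fitting against DMSO negative control as activity baseline.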

Read-out in test [2]: Vascular cell adhesion molecule 1 (VCAM1), VCAM1 (gene 7412)
Nature of the test: BSK_hDFCGF_VCAM1: BioMAP Diversity Plus: hDFCGF Assay for Vascular cell adhesion molecule 1 (VCAM1) Biomarker Activity (AID 2283065).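 For AC50: VCAM-1 protein level quantified by ELISA after 24 h chemical exposure.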 The note with it: primary human foreskin fibroblasts; actives raise or lower the signal. In outline: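 ELISA readout of VCAM-1 on human dermal fibroblast primary cultures, 24 h after chemical exposure. Gain or loss of signal fitted in both directions against DMSO baseline.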

Read-out in test [3]: Plasminogen activator inhibitor-1 (PAI1), SERPINE1 (gene 5054)
Description: BSK_hDFCGF_PAI1: BioMAP Diversity Plus: hDFCGF Assay for Plasminogen activator inhibitor-1 (PAI1) Biomarker Activity (AID 2283066). The note with it: primary human foreskin fibroblasts; actives raise or lower the signal. In short, it runs like this:
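Fibroblasts from human foreskin were treated with test chemical. After 24 h, PAI-1 was measured by ELISA. Activity was fitted in both directions relative to DMSO.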

Read-out in test [4]: Intercellular Adhesion Molecule 1 (ICAM1), ICAM1 (gene 3383)
Description: BSK_KF3CT_ICAM1: BioMAP Diversity Plus: KF3CT Assay for Intercellular Adhesion Molecule 1 (ICAM1) Biomarker Activity (AID 2283067). To be noted: primary human keratinocytes with fibroblasts; actives raise or lower the signal. In short, it runs like this: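 Cell-surface ICAM-1 was measured by ELISA 24 h after dosing primary human skin keratinocytes co-cultured with fibroblasts. Parallel SRB staining tracked overt cytotoxicity. Gain or loss of signal was fitted relative to DMSO.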

Read-out in test [5]: Interferon-gamma inducible Protein 10 (IP10), CXCL10 (gene 3627)
Nature of the test: BSK_KF3CT_IP10: BioMAP Diversity Plus: KF3CT Assay for Interferon-gamma inducible Protein 10 (IP10) Biomarker Activity (AID 2283068). To be noted: primary human keratinocytes with fibroblasts; actives raise or lower the signal. In outline: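 Signal is secreted/surface IP-10 by ELISA in a human primary skin co-culture of keratinocytes and foreskin fibroblasts, taken 24 h post-dosing; DMSO served as negative control.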

The nature of test [6]: BSK_KF3CT_SRB: Viability Assessment in the BioMAP Diversity Plus: KF3CT Assay (AID 2283069).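 Note: read 24 h after compound addition.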 To be noted: primary human keratinocytes with fibroblasts. In outline:
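Overt cytotoxicity is assessed as total protein by sulforhodamine B staining in parallel human skin co-cultures at 24 h after dosing. DMSO serves as negative control and baseline.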

Read-out in test [7]: Interleukin-1 alpha (IL1a), IL1A (gene 3552)
Description: BSK_KF3CT_IL1a: BioMAP Diversity Plus: KF3CT Assay for Interleukin-1 alpha (IL1a) Biomarker Activity (AID 2283070). The note with it: primary human keratinocytes with fibroblasts; actives raise or lower the signal. In short, it runs like this:
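Readout is IL-1a level by ELISA, compared bidirectionally with DMSO as baseline. Cells: human keratinocytes co-cultured with foreskin fibroblasts, harvested 24 h post-dose.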

Read-out in test [8]: TIMP metallopeptidase inhibitor 2 (TIMP2), TIMP2 (gene 7077)
Description: BSK_KF3CT_TIMP2: BioMAP Diversity Plus: KF3CT Assay for TIMP metallopeptidase inhibitor 2 (TIMP2) Biomarker Activity (AID 2283071). The note with it: primary human keratinocytes with fibroblasts; actives raise or lower the signal. In outline: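 Chemicals were dosed onto human skin primary co-cultures of keratinocytes and foreskin fibroblasts, and TIMP-2 was measured by ELISA after 24 hours. Activity in either direction was fitted relative to DMSO.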

Read-out in test [9]: Transforming growth factor beta 1 (TGFb1), TGFB1 (gene 7040)
Nature of the test: BSK_KF3CT_TGFb1: BioMAP Diversity Plus: KF3CT Assay for Transforming growth factor beta 1 (TGFb1) Biomarker Activity (AID 2283072). To be noted: primary human keratinocytes with fibroblasts; actives raise or lower the signal. In outline: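 KF3CT co-culture (keratinocytes + fibroblasts), 24 h exposure → TGF-b1 ELISA → bidirectional fit, DMSO = baseline. Parallel SRB total-protein staining (0.1% SRB, 10% TCA fixation, 560 nm) for cytotoxicity.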

Read-out in test [10]: Matrix Metallopeptidase 9 (MMP9), MMP9 (gene 4318)
Nature of the test: BSK_KF3CT_MMP9: BioMAP Diversity Plus: KF3CT Assay for Matrix Metallopeptidase 9 (MMP9) Biomarker Activity (AID 2283074).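 For AC50: MMP9 protein level quantified by ELISA in the co-culture.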 To be noted: primary human keratinocytes with fibroblasts; actives raise or lower the signal. In short, it runs like this:
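Values come from bidirectional fitting relative to DMSO of MMP-9 levels, which were measured by ELISA. Measurements were taken 24 h after chemical dosing of a keratinocyte and foreskin fibroblast co-culture.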

Read-out in test [11]: urokinase plasminogen activator (uPA), PLAU (gene 5328)
Nature of the test: BSK_KF3CT_uPA: BioMAP Diversity Plus: KF3CT Assay for urokinase plasminogen activator (uPA) Biomarker Activity (AID 2283075). The note with it: primary human keratinocytes with fibroblasts; actives raise or lower the signal. In short, it runs like this: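 Values derive from bidirectional fitting against DMSO controls. Keratinocyte/foreskin fibroblast co-cultures received chemical; 24 h later uPA was detected by ELISA, with SRB total-protein staining in parallel wells for overt cytotoxicity.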

Read-out in test [12]: CD40, CD40 (gene 958)
Description: BSK_LPS_CD40: BioMAP Diversity Plus: LPS Assay for CD40 Biomarker Activity (AID 2283076). To be noted: primary human HUVEC with PBMC; actives raise or lower the signal. In outline:
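In the LPS system of human endothelial cells with peripheral blood mononuclear cells, CD40 levels were read by ELISA 24 h post-treatment. Signal changes in either direction were fitted against the DMSO baseline, with parallel SRB protein staining.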

Read-out in test [13]: E-selectin (Homo sapiens) (UniProt P16581)
Nature of the test: BSK_LPS_Eselectin: BioMAP Diversity Plus: LPS Assay for Eselectin Biomarker Activity (AID 2283077). To be noted: primary human HUVEC with PBMC; actives raise or lower the signal. In outline: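 E-selectin ELISA on LPS-stimulated endothelial cell/PBMC co-cultures, read 24 h post-treatment; gains and losses fitted against DMSO. Parallel SRB staining (0.1% SRB after 10% TCA fixation, 560 nm) flags overt cytotoxicity.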

Read-out in test [14]: Interleukin-8 (IL8), CXCL8 (gene 3576)
Nature of the test: BSK_LPS_IL8: BioMAP Diversity Plus: LPS Assay for Interleukin-8 (IL8) Biomarker Activity (AID 2283078). To be noted: primary human HUVEC with PBMC; actives raise or lower the signal. In outline: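 ELISA read-out of IL-8 after 24 h chemical treatment of LPS-activated endothelial/PBMC human primary co-cultures. Changes either up or down relative to DMSO; overt cytotoxicity checked by sulforhodamine B staining in parallel wells.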

A short description of test [15]: BSK_LPS_SRB: Viability Assessment in the BioMAP Diversity Plus: LPS Assay (AID 2283079).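 Note: total protein by sulforhodamine B absorbance as a cytotoxicity measure; measured one day after compound addition.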 To be noted: primary human HUVEC with PBMC. In short, it runs like this: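 SRB viability endpoint: cells fixed with 10% TCA, stained with 0.1% SRB, read at 560 nm, 24 h post-dose. HUVEC/PBMC co-culture; signal change in either direction scored relative to DMSO.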
Read-out in test [16]: Interleukin-1 alpha (IL1a), IL1A (gene 3552)
Nature of the test: BSK_LPS_IL1a: BioMAP Diversity Plus: LPS Assay for Interleukin-1 alpha (IL1a) Biomarker Activity (AID 2283080). The note with it: primary human HUVEC with PBMC; actives raise or lower the signal. In outline: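 Readout is IL-1a level by ELISA, 24 h post-dose, fitted as gain or loss relative to DMSO. System: LPS-activated human primary co-culture of vascular endothelium and peripheral blood mononuclear cells, with parallel SRB total-protein cytotoxicity.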

Read-out in test [17]: Monocyte Chemoattractant Protein-1 (MCP1), CCL2 (gene 6347)
Nature of the test: BSK_LPS_MCP1: BioMAP Diversity Plus: LPS Assay for Monocyte Chemoattractant Protein-1 (MCP1) Biomarker Activity (AID 2283081).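 For AC50: secreted MCP-1 protein quantified by ELISA in culture supernatant.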 The note with it: primary human HUVEC with PBMC; actives raise or lower the signal. In outline: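 Secreted MCP-1 read by ELISA at 24 h post-dosing in an LPS-activated co-culture of endothelial cells with peripheral blood mononuclear cells. Fits run in both directions, DMSO as baseline; parallel SRB staining tracks overt cytotoxicity.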

Test [18] is described as follows: BSK_LPS_PGE2: BioMAP Diversity Plus: LPS Assay for Prostaglandin E2 (PGE2) Biomarker Activity (AID 2283082). The note with it: primary human HUVEC with PBMC; actives raise or lower the signal. In short, it runs like this:
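Compounds were added to the LPS co-culture of endothelium and PBMC, and PGE2 was measured by ELISA after 24 h. Responses in either direction were fitted with DMSO as baseline.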

The source of these data is PubChem BioAssay (EPA / NIEHS).

For orientation: AC50 means the midpoint of the concentration-response curve, whichever way the signal moves.

Activity calls are given as the source filed them. Rule for the calls: active = hit-call score of the fitted dose curve at least 0.9, where 1 is the maximum; inactive = score below 0.9.

Sequence of E-selectin (Homo sapiens) (P16581 whole entry, looked up): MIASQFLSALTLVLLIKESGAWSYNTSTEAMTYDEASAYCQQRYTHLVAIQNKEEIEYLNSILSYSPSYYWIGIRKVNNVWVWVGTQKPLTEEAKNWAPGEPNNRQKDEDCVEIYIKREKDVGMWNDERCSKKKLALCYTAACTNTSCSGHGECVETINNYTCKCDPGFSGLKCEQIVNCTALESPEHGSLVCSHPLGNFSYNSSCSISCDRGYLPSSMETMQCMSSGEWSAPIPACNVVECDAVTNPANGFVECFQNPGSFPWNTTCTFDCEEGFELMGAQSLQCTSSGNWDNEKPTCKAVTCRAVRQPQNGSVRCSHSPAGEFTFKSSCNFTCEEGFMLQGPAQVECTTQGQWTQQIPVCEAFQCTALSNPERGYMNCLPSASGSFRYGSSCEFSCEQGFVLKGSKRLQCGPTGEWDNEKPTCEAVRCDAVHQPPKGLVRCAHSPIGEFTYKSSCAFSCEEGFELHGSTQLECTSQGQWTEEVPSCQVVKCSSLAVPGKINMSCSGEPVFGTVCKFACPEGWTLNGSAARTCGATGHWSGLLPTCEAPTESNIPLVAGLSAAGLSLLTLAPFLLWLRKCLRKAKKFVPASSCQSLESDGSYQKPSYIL

In the case of `CC(C)=CC1C(C(=O)OCc2cccc(Oc3ccccc3)c2)C1(C)C` (stereo not drawn), the result in [1], in test [4], in test [5], in [6], in test [7] and in [9] was inactive. Also, the outcome in test [10], in test [11], in test [12], in test [13], in test [14] and in test [15] was inactive. For the same compound, the outcome in [16], in test [17] and in test [18] was inactive. Moreover, the AC50 is 12.4 µM (active) in [2], 12.5 µM (active) in test [3] and 2.81 µM (active) in test [8].

`CC(C)(C)c1ccccc1O`: the outcome in test [1], in test [2], in test [3], in test [4], in [5] and in test [6] was inactive. The outcome in test [7], in test [8], in test [9], in test [10], in test [12] and in test [13] was inactive. Moreover, the outcome in test [14], in test [15], in test [16] and in test [18] was inactive. In addition, the AC50 in test [17] is 3.18 µM (active).

`CCOC(=O)C(SP(=S)(OC)OC)c1ccccc1` (stereo not drawn): the result in [1], in test [3], in [4], in test [5], in [6] and in [7] was inactive. The outcome in [8], in [10], in test [11], in test [12], in [13] and in test [14] was inactive. Besides, the outcome in test [15], in [16], in [17] and in test [18] was inactive. Also, the AC50 in test [2] and in [9] was 20 µM (active) in each case.

For `O=C(O)C1(c2ccc3c(c2)OC[C@H](Cc2ccc(-c4ccccc4)cc2)[C@H]3O)CCCC1`, the AC50 in test [1] was 12.8 µM (active); in test [2] it was 5.32 µM (active); in test [3], 5.07 µM (active); in test [4], 30.3 µM (active); in [5], 9.87 µM (active); in [6] it was 25.7 µM (active). Also, the AC50 in test [7] is 31.3 µM (active); in test [8] it was 14 µM (active); in [10], 12.9 µM (active); in test [11] it was 28.6 µM (active); in test [12], 20 µM (active). Moreover, the result in test [13], in [14], in test [15], in test [16], in [17] and in [18] was inactive.

Consider `CC(C=O)Cc1ccc2c(c1)OCO2` (stereo not drawn), for which the result in test [1], in [2], in [3], in test [4], in [5] and in [6] was inactive. Also, the outcome in [7], in test [8], in test [9], in test [10], in test [11] and in [12] was inactive. For the same compound, the outcome in [13], in test [14], in test [15], in test [16], in [17] and in [18] was inactive.
